Experiment [1] deals with Plasmodium falciparum Sir2 (PF13_0152, Sir2A). Nature of the experiment: Plasmodium falciparum Sir2A binding compounds – biochemical, small-molecule microarray, 635 nm fluorescence, primary screen (AID 1098).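 Further: score merges spot fluorescence intensity with its signal-to-noise ratio.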 The settings on record: fluorescence 635 nm, higher = more signal.
A short description of experiment [2]: probe aDKK1 binding to arrayed compounds – biochemical, biotinylated probe, 635/667 nm fluorescence, primary screen (AID 1099).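 Further: score merges 667nm spot fluorescence with signal to noise across triplicate slides.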 The settings on record: small-molecule microarray, higher = more signal.
Experiment [3] is described as follows: probe aCHRDL2 binding to arrayed compounds – biochemical, biotinylated probe, 635/667 nm fluorescence, primary screen (AID 1100). The settings on record: small-molecule microarray, higher = more signal.
The nature of experiment [4]: change in splice reporter luminescence, either direction, cell-based, HEK293, spliceosome inhibition project, primary screen (AID 1101).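 Further: HEK293 cells carrying a splicing-competent luciferase reporter gene; test concentration not given here.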 The settings on record: HEK293 splicing luciferase reporter, 24 h, higher = more signal, called active from +8 up or from −8 down. A general note: Reporter assays use an easily measured gene product as a stand-in for the process of interest.

For experiment [5], the target named is Fibroblast growth factor 10 (Homo sapiens) (UniProt O15520). Nature of the experiment: compounds binding fibroblast growth factor 10 – biochemical, small-molecule microarray, 635 nm fluorescence, primary screen (AID 1102). To be noted: FGF10 binding, fluorescence 635 nm, higher = more signal.
Sequence of Fibroblast growth factor 10 (Homo sapiens) (O15520 whole entry, looked up): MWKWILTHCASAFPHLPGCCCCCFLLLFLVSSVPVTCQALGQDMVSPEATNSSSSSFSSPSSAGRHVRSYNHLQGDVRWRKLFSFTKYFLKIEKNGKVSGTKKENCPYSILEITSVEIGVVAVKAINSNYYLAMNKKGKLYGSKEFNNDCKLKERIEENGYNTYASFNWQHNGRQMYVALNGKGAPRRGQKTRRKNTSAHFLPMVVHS
The subject of experiment [6] is glycogen synthase kinase-3 (GSK3A per assay name; protocol says GSK3B). In words: compounds binding glycogen synthase kinase-3 – biochemical, small-molecule microarray, 635 nm fluorescence, GSK3A, primary screen (AID 1103). Further: the record names both GSK3A and GSK3B. The settings on record: fluorescence 635 nm, higher = more signal.
Experiment [7] addresses Epidermal growth factor receptor (Homo sapiens) (UniProt P00533). In words: compounds binding epidermal growth factor receptor – biochemical, small-molecule microarray, 635 nm fluorescence, primary screen (AID 1104).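 Further: score merges 667 nm emission intensity with spot signal to noise over triplicate slides.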 To be noted: EGFR binding, higher = more signal.
For experiment [8], the target named is Follistatin-related protein 3 (Homo sapiens) (UniProt O95633). In words: compounds binding follistatin-related protein 3 – biochemical, small-molecule microarray, 635 nm fluorescence, primary screen (AID 1105).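 Further: score merges emission near 667 nm and signal to noise per printed spot across three slides.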 The settings on record: FSTL3 binding, higher = more signal.
Sequence of Follistatin-related protein 3 (Homo sapiens) (O95633 whole entry, looked up): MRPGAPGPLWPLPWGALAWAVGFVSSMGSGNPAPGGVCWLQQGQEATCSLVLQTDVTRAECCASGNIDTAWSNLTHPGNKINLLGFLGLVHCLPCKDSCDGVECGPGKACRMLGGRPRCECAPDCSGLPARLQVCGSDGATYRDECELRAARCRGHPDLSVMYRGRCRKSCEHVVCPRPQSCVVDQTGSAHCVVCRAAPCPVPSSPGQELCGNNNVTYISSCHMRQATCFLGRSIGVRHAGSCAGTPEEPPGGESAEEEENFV
The target of experiment [9] is Dickkopf-related protein 1 (Homo sapiens) (UniProt O94907). Nature of the experiment: small molecules binding DKK1 protein – biochemical, small-molecule microarray, 635 nm fluorescence scan, primary screen (AID 1106).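 Further: score merges emission near 667 nm with signal to noise over three replicate slides.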 To be noted: higher = more signal.
Sequence of Dickkopf-related protein 1 (Homo sapiens) (O94907 whole entry, looked up): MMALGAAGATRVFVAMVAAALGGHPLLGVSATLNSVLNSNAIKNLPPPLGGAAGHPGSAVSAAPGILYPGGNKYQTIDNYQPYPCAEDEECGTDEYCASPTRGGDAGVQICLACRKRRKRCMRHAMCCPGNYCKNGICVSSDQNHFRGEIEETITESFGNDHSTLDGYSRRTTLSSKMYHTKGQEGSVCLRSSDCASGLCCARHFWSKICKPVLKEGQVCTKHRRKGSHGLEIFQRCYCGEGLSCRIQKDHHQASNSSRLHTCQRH
For experiment [10], the system named is Inhibin beta A chain (activin A). In words: small molecules binding activin A – biochemical, small-molecule microarray, 635 nm fluorescence scan, primary screen (AID 1107).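 Further: mouse activin A protein probed at 4.33 µg/mL on printed slides; score merges bound-protein fluorescence near 667 nm with spot signal-to-noise.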 To be noted: INHBA, higher = more signal.
The test system of experiment [11] is Human papillomavirus type 1a protein E7 (residues 44-93). Nature of the experiment: small molecules binding HPV E7 44-93 – biochemical, small-molecule microarray, residues 44-93, 635 nm fluorescence, primary screen (AID 1108).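 Further: E7 fragment applied at 1 µg/mL in TBST for 1 h at 4 C; score combines spot fluorescence with its signal to noise ratio.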 To be noted: fluorescence 635 nm, higher = more signal.
A short description of experiment [12]: hepatitis C replication reporter changes, two-sided – Huh7 cells, luciferase reporter, HCV replication inhibitor project, primary screen (AID 1109).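 Further: huh7 hepatoma cells harbouring a luciferase neomycin HCV replicon reporter; luciferase luminescence as measure of HCV replicon replication; test concentration not given here.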 To be noted: Huh7 HCV replicon luciferase reporter, 48 h; higher = more signal.
The target in experiment [13] is Left-right determination factor 2 (Homo sapiens) (UniProt O00292). Nature of the experiment: small molecules binding LEFTY2 protein – biochemical, small-molecule microarray, 635 nm fluorescence scan, primary screen (AID 1110). To be noted: higher = more signal.
Sequence of Left-right determination factor 2 (Homo sapiens) (O00292 whole entry, looked up): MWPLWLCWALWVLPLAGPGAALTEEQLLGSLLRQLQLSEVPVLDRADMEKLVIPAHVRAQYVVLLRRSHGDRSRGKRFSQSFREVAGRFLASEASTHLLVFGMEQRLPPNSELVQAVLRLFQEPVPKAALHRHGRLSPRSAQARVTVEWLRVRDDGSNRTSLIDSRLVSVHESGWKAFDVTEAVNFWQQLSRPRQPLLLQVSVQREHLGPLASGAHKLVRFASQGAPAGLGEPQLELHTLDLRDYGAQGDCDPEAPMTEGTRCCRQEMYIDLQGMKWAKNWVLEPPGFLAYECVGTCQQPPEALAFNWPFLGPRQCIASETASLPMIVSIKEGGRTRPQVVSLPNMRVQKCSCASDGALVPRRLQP
In experiment [14] the target is Calmodulin-1 (Homo sapiens) (UniProt P0DP23). In words: small molecules binding calmodulin-1 with EGTA – biochemical, small-molecule microarray, Cy5-labelled CALM1, profiling panel (AID 1111).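 Further: labelled calmodulin applied in Tris saline Tween buffer holding calcium plus EGTA and DTT.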 To be noted: Cy5-CALM1 binding fluorescence, higher = more signal.
Experiment [15] shares this target. Nature of the experiment: small molecules binding Ca-loaded calmodulin-1 – biochemical, small-molecule microarray, Cy5-labelled CALM1, plus calcium, artefact control for SMM control-protein annotation, profiling panel (AID 1112).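 Further: score merges spot fluorescence with signal to noise from triplicate slides.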 The settings on record: Cy5-CALM1 binding fluorescence, higher = more signal.
Experiment [16] in a line: probe aWnt5a binding to arrayed compounds – biochemical, biotinylated probe, 635/667 nm fluorescence, primary screen (AID 1113).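 Further: score merges 667 nm fluorescence intensity with signal-to-noise per printed feature.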 The settings on record: small-molecule microarray, higher = more signal.
Experiment [17] can be described thus: probe aShh binding to arrayed compounds – biochemical, biotinylated probe, 635/667 nm fluorescence, primary screen (AID 1114).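 Further: probe is biotin-labelled aShh protein from a stem cell growth factor screen; measures binding of labelled protein to compounds printed on the slide; score merges feature fluorescence at 667 nm with signal-to-noise.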 To be noted: small-molecule microarray, higher = more signal.
Experiment [18] is described as follows: probe aNog binding to arrayed compounds – biochemical, biotinylated probe, 635/667 nm fluorescence, primary screen (AID 1115).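 Further: probe is biotinylated aNog protein used at 0.15 µg/mL for 1 h at 4 C; z-score combines 667 nm fluorescence of each spot with its signal to noise.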 The settings on record: small-molecule microarray, higher = more signal.
The target of experiment [19] is Torsin-1A-interacting protein 1 (Homo sapiens) (UniProt Q5JTV8). Nature of the experiment: compound microarray binding of lysate hLAP1 – cell lysate, small-molecule microarray, COS7 lysate, 635/667 nm fluorescence, primary screen (AID 1116). To be noted: 635 nm fluorescence, higher = more signal.
Sequence of Torsin-1A-interacting protein 1 (Homo sapiens) (Q5JTV8 whole entry, looked up): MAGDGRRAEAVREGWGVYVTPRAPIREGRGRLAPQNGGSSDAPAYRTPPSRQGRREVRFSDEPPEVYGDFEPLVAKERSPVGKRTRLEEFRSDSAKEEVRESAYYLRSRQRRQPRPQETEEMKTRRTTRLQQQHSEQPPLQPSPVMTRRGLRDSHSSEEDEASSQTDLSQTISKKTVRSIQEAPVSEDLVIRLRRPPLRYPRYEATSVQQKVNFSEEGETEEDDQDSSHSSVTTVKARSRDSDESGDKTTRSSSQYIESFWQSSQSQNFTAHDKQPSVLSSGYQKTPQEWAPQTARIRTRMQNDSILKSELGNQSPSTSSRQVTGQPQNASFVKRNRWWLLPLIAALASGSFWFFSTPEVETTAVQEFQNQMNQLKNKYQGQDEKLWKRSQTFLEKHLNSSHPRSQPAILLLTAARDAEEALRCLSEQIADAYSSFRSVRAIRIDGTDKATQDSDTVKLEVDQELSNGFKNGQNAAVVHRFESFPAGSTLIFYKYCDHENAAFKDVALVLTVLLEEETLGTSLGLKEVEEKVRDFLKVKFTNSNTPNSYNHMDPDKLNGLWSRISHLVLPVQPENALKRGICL
For experiment [20], the target named is Alpha-bungarotoxin (Bungarus multicinctus) (UniProt P60615). In words: compounds binding labelled alpha-BTX control protein – biochemical, small-molecule microarray, Alexa647 label, 635/667 nm fluorescence, artefact control for SMM control protein annotation, profiling panel (AID 1117). To be noted: alpha-BTX-A647 binding fluorescence, higher = more signal.
Sequence of Alpha-bungarotoxin (Bungarus multicinctus) (P60615 whole entry, looked up): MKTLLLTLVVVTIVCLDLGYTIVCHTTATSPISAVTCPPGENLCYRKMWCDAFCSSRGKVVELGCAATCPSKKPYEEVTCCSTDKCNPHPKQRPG

Activity calls are given as the source filed them.

Sequence of Epidermal growth factor receptor (Homo sapiens) (P00533 whole entry, looked up): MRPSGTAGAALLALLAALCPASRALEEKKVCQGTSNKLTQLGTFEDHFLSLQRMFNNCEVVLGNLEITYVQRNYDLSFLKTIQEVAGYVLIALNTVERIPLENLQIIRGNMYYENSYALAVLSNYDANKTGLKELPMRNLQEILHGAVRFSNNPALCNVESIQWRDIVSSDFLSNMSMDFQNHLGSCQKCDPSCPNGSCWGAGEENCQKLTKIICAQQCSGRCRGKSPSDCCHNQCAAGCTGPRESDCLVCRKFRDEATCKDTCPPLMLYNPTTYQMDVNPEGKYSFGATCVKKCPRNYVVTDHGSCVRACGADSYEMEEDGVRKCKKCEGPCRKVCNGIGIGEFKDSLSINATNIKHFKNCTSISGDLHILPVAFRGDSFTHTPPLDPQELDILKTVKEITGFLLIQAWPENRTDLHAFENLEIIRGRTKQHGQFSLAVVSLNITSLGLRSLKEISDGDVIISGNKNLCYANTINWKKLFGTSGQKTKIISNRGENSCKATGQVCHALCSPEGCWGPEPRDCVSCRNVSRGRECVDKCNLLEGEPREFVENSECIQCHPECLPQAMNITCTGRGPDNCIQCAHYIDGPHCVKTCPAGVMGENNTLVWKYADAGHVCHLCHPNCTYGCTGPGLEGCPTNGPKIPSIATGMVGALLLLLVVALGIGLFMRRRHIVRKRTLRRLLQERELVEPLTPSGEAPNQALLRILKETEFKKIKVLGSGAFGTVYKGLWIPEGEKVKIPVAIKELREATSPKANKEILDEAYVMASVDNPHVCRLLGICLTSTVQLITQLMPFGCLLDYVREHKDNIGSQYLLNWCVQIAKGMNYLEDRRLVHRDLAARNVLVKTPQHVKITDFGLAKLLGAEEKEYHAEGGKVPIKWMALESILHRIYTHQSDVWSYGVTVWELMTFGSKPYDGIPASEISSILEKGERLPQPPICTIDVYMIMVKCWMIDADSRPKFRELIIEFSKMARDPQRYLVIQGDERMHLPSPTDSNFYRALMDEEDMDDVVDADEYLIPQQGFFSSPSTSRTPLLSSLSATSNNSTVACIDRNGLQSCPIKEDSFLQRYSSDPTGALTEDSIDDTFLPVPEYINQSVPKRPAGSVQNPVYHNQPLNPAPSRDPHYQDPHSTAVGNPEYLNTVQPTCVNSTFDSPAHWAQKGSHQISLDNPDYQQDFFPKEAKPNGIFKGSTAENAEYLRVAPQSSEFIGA

In the case of `COC(=O)C(CC#Cc1ccc2c(c1)[C@]1(C(=O)N2)[C@H](C(=O)O)[C@H]2C(=O)O[C@H](c3ccccc3)[C@H](c3ccccc3)N2[C@@H]1c1ccc(OCCO)cc1)C(=O)OC`, the composite z-score in experiment [1] was 1.53; in experiment [2], 0.393; in experiment [3] it was 0.799; in [5], 1.15; in [6], 0.987; in experiment [7] it was -0.199. Moreover, the composite z-score in experiment [8] is 0.0514; in [9], -0.611; in [10] it was 0.117; in experiment [11], 0.738; in [13], 0.155; in experiment [14] it was 2.16. Besides, the composite z-score is 0.717 in experiment [15]; -0.0229 in [16]; 0.166 in [17]; 0.78 in experiment [18]; 1.5 in experiment [19]; 3.51 in experiment [20]. In addition, the z-score is -1.31 (inactive) in [4] and -0.555 in experiment [12].
For the compound `C=C(C1=CCN(S(=O)(=O)c2ccc(C)cc2)C1)[C@@H](OC(C)=O)[C@@H]1CCCN1S(=O)(=O)c1ccccc1[N+](=O)[O-]`, the composite z-score in experiment [1] is 1.55; in [2], -0.362; in experiment [3], -0.254; in experiment [5] it was 0.0611; in experiment [6], -0.297; in experiment [7], -0.0578. In addition, the composite z-score in experiment [8] is -0.114; in experiment [9], -0.239; in experiment [10] it was 1.2; in experiment [11], -0.38; in [13], -0.0476; in experiment [14] it was -0.765. Besides, the composite z-score in experiment [15] is -0.856; in experiment [16] it was -0.208; in [17], 0.0469; in experiment [18], 0.353; in experiment [19], 0.156; in experiment [20] it was -1.48. In addition, the z-score in experiment [4] was -3.24 (inactive); in experiment [12], -4.62.
For `C=CC[C@]1(C(=O)N2CCCCC2)COC(c2ccc(OCCCO)cc2)=N1`, the composite z-score in experiment [1] was -0.0697; in [2] it was -0.0336; in experiment [3], 0.83; in experiment [5], -0.621; in [6], -0.217; in [7], -1. Moreover, the composite z-score was -1.32 in experiment [8]; -0.358 in experiment [9]; 1.28 in experiment [10]; 0.0296 in experiment [11]; -0.727 in experiment [13]; -1.56 in experiment [14]. Besides, the composite z-score is -0.29 in experiment [15]; -0.176 in [16]; -0.138 in experiment [17]; 0.179 in experiment [18]; 1.01 in experiment [19]; -0.212 in [20]. The z-score in [4] was 0.682 (inactive); in experiment [12], -1.1.
Turning to `C=CCNC(=O)[C@H]1[C@@H]2C(=O)O[C@@H](c3ccccc3)[C@@H](c3ccccc3)N2[C@@H](c2ccc(OCCO)cc2)[C@]12C(=O)Nc1ccc(C#CCCO)cc12`, the composite z-score was 1.36 in experiment [1]; 0.299 in [2]; 0.797 in experiment [3]; 0.241 in [5]; -0.145 in experiment [6]; -0.105 in [7]. The composite z-score is 0.359 in [8]; -0.059 in experiment [9]; 0.629 in experiment [10]; 0.699 in experiment [11]; -0.0631 in experiment [13]; 0.0076 in [14]. In addition, the composite z-score is 0.295 in [15]; -0.175 in [16]; -0.0769 in experiment [17]; 0.332 in experiment [18]; 1.42 in [19]; 1.9 in [20]. Moreover, the results for the z-score in experiment [4] and in experiment [12] were -1.26 (inactive) and -0.735, respectively.
Regarding `CCCNC(=O)[C@@]1(Sc2ccc(C)cc2)CC(=O)N(Cc2cc(C(F)(F)F)cc(C(F)(F)F)c2)[C@@H]1c1ccc(CO)cc1I`, the composite z-score in experiment [1] was 1.24; in experiment [2], 0.832; in experiment [3], 1.11; in [5], -0.544; in experiment [6], -0.656; in experiment [7] it was -0.711. Moreover, the composite z-score is -0.372 in experiment [8]; -0.799 in [9]; 1.08 in experiment [10]; -0.536 in experiment [11]; -1.58 in experiment [13]; 1.54 in [14]. Further, the composite z-score is 1.11 in experiment [15]; -0.0512 in experiment [16]; 0.0141 in experiment [17]; 0.573 in experiment [18]; 1.68 in [19]; 0.521 in experiment [20]. For the same compound, the figures for the z-score in experiment [4] and in experiment [12] were -2.39 (inactive) and -1.41, respectively.
In the case of `C=CCN1C(=O)[C@@]2(O[C@@H](CCn3cc(CCO)nn3)[C@H]([Si](C)(C)c3ccc(OC)cc3)[C@H]2C)c2cc(NC(=O)c3ccc(OC)cc3)ccc21`, the composite z-score in [1] was 1.18; in [2], 0.0251; in experiment [3] it was 0.113; in experiment [5], 0.402; in experiment [6], 0.546; in experiment [7], 0.283. For the same compound, the composite z-score in experiment [8] was 0.571; in experiment [9] it was 0.493; in experiment [10] it was 1.32; in [11], 0.988; in experiment [13] it was 0.415; in experiment [14], 0.317. The composite z-score in experiment [15] is 0.33; in [16], 0.0205; in [17], -0.0035; in experiment [18], -0.056; in experiment [19] it was 0.403; in [20], 1.54. In addition, the values for the z-score in experiment [4] and in experiment [12] were -0.654 (inactive) and -3.92, respectively.
`COCCCNC(=O)[C@@]1(Cc2ccccc2)N=C(c2ccc(OCCCO)cc2)O[C@H]1c1ccccc1N=[N+]=[N-]`: the composite z-score was 0.481 in [1]; 1.22 in experiment [2]; 1.19 in experiment [3]; 1.2 in experiment [5]; 1.24 in [6]; -0.176 in experiment [7]. Moreover, the composite z-score in experiment [8] was 0.176; in experiment [9], 0.101; in [10] it was 1.31; in [11], 0.175; in experiment [13], -0.151; in experiment [14], 1.05. The composite z-score came out at 0.945 in experiment [15]; 0.115 in experiment [16]; 1.02 in experiment [17]; 0.805 in experiment [18]; 0.948 in [19]; 1.35 in experiment [20]. In addition, the z-score is -1.3 (inactive) in [4] and -2.59 in experiment [12].
As for `COc1ccc(C#Cc2ccc3c(c2)[C@]2(C(=O)N3)[C@H](c3ccc(O)cc3)N3[C@H](c4ccccc4)[C@H](c4ccccc4)OC(=O)[C@H]3[C@@H]2C(=O)N2CCN(c3ncccn3)CC2)cc1`, the composite z-score worked out at 0.595 in experiment [1]; 0.762 in [2]; 0.657 in experiment [3]; 0.388 in experiment [5]; 0.424 in experiment [6]; 0.0077 in experiment [7]. In addition, the composite z-score was 0.219 in [8]; -0.0775 in experiment [9]; 0.0381 in [10]; 0.778 in experiment [11]; -0.0042 in [13]; 1.95 in [14]. Further, the composite z-score in experiment [15] is 0.707; in experiment [16] it was 0.0236; in [17], 0.842; in experiment [18] it was 0.353; in experiment [19], 1.28; in experiment [20] it was 1.75. The z-score in experiment [4] was -0.835 (inactive); in [12] it was -1.15.
